ELG1 DNA repair: inhibitors of ELG1-dependent DNA repair in HEK293T cells; Potency, µM (titrated, usually from 46.1 µM), for the others: at the top dose activity change, negative = inhibition, most hits filed as inhibitors; actives 2.3% (n = 330,000); HEK293T ELG1-luciferase reporter, luminescence, 16 h; DNA damage induced by 5-fluorouridine; AID 504467; also: potency is read from the fitted curve at half-maximal effect; nearly all actives have a fitted effect of over 55% in size
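5-Fluorouridine DNA damage + compound/DMSO, 2,000 cells/well, 16 h, 37 °C/5% CO2. ONE-Glo, 30 min RT, luminescence. Readout = decrease in reporter signal.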
Giardia kill: Giardia lamblia killing; Giardia lamblia trophozoite viability; activity change, % at 7.66 µM, hits read low; actives 0.15% (n = 340,000); AID 540267; in the data active = activity change below about -80%; inconclusive = between about -30% and that limit;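 also: parasites exposed to compound for two days anaerobically before the ATP read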
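Each well holds 100 Giardia trophozoites and compound. After two days (48 hrs) at 37 deg C in anaerobic conditions, ATP is quantified by luminescence.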
FBPA coupling cs: counter-screen for Giardia aldolase inhibitors: coupling enzyme system; coupling enzyme system counterscreen, AmpLite Red fluorescence; activity change, negative = inhibition, % at 58.2 µM, hits read low; actives 0.67% (n = 290,000); in the data active = activity change below about -30%
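Compounds tested against the coupling enzymes alone at 57.5 uM final; readout was AmpLite Red fluorescence (525/598 nm) after 20 min at RT.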
Sfp PPTase inh: Sfp phosphopantetheinyl transferase inhibition. actives 3.5% (n = 310,000). Biochemical Sfp PPTase activity, qHTS. AID 1490. Potency, µM, without a hit: largest response in the series, negative = inhibition, most hits filed as inhibitors;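 also: the enzyme is Sfp with the accession as filed and its product quenches rhodamine fluorescence; potency is read from the fitted curve at half-maximal effect; 0% = enzyme reaction without inhibitor and -100% = no enzyme wells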
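Compounds were incubated with enzyme (final 15 nM) for 15 min at room temperature before substrate addition started the reaction. Fluorescence at 525 nm excitation, 598 nm emission was recorded immediately and after 30 minutes.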
* hit, by the source's call; ? = inconclusive; · = no result given. Rows were chosen to be rich in hits. Some 5.5% of all compounds tested hit in one or more screens of this group. Unless noted, calls follow the shape of the dose curve; as a rule, active = well fitted curve in the direction sought with a large enough effect; inconclusive = small, poorly fitted or top-dose-only effect, or another doubt; inactive = no such curve, though single readings can be large; an effect the other way counts as inactive or inconclusive. Unless noted, % is scaled to controls: 0 for no effect and ±100 for the full control effect.

SMILES | ELG1 DNA repair | Giardia kill | FBPA coupling cs | Sfp PPTase inh
CC1CCN(C(=O)/C(=C/c2ccccc2Cl)c2ccccc2)CC1 | 8% | -26 | -1 | 79µM*
Cc1ccccc1N1CCN(C(=S)c2ccc(-c3cccc([N+](=O)[O-])c3)o2)CC1 | -24% | 4 | 4 | -5%
CCCCCCC(=O)N(O)C1CC(=O)N(c2ccc(Br)cc2)C1=O (stereo not given) | ? | -5 | -2 | 22µM*
COCCn1c(C)cc(C(=O)CSc2nnnn2C2CCCC2)c1C | ? | -8 | · | ·
Cc1ccc(C)c(OCCC(=O)OCC(=O)NC2CCCC2)c1 | 12% | -5 | · | ·
CC1(c2ccc([N+](=O)[O-])cc2)Nc2ccccc2S1 (stereo not given) | ? | -21 | 0 | 50µM*
COc1cc(NC(=O)c2ccc(OCc3c(C)noc3C)c(OC)c2)cc(OC)c1 | 21µM* | -7 | · | ·
Cc1ccc(S(=O)(=O)N2CCN(C(=O)COC(=O)c3ccc(O)cc3)CC2)c(C)c1 | -21% | 3 | · | ·
Cc1ccc(C(=O)C2CCN(CC(=O)NC3CCCC3)CC2)cc1 | -13% | 35 | -1 | 18%
COc1ccc2oc(=O)cc(CN3CCN(Cc4ccc(OC)c(OC)c4OC)CC3)c2c1 | -23% | -13 | -1 | 1%
O=C(O)CCNC(=O)/C(=C/c1ccco1)NC(=O)c1ccco1 | 3% | -27 | -11 | ?
Cc1cc(NCCCN2CCOCC2)n2nc(C)c(-c3ccccc3)c2n1 | -18% | 22 | -1 | 1%
CN1c2cccc3cccc(c23)N(C)C1c1cccs1 | -26% | 1 | -37* | -12%
COc1cc(-c2cc(C(=O)Nc3ccc(N4CCOCC4)cc3)c3ccccc3n2)cc(OC)c1OC | 8.2µM* | 15 | 3 | 9%
O=c1ccn(-c2cccc(C(F)(F)F)c2)nc1-c1ccn(-c2ccccc2F)n1 | ? | 0 | -43* | 8%
Cc1cccc2cc(CN(Cc3ccc(F)cc3)Cc3nnnn3C3CCCC3)c(=O)[nH]c12 | -3% | 11 | 0 | 11%
CCc1ccccc1Nc1nc(N)nc(COC(=O)C2CCN(C(=O)c3ccc(F)cc3)CC2)n1 | -12% | -16 | · | ·
CCCN(C1CCS(=O)(=O)C1)S(=O)(=O)c1cc(OC)ccc1OC (stereo not given) | 23% | -7 | · | ·
CCN(CC)CCC(c1ccc(N(C)C)cc1)c1c(OC)cc(OC)c2c1OC(=O)CC2c1ccc(OC)cc1 (stereo not given) | · | -6 | 1 | -12%
Cc1ccc(C2C(C#N)=C(N)SC(N)=C2C#N)c(C)c1 | ? | -8 | -41* | 79µM*
Cc1c(C(=O)NCc2ccc3c(c2)OCO3)oc2ccc(S(=O)(=O)N3CCC(C)CC3)cc12 | 8.2µM* | 7 | -1 | 18%
CCNC(=S)N(Cc1ccco1)Cc1cc2cc3c(cc2[nH]c1=O)OCCO3 | ? | 27 | 1 | -6%
CC(Nc1nc(N2CCNCC2)nc2ccccc12)c1ccccc1 (stereo not given) | 1% | -84* | 1 | -12%
COc1ccc(-c2oc3ccc(-c4cc(OC)c(OC)c(OC)c4)cc3c2C#Cc2ccccn2)cc1 | ? | 7 | · | ·
CCC(C)C(=O)N1c2ccccc2C(=C2SC(C(=O)OC)=C(C(=O)OC)S2)C(=S)C1(C)C (stereo not given) | -18% | 2 | -6 | 50µM*
SMILES | ELG1 DNA repair | Giardia kill | FBPA coupling cs | Sfp PPTase inh
COc1ccccc1N1C(=O)CC(Sc2nc(C)cc(C)n2)C1=O (stereo not given) | 9% | -6 | -2 | 13%
O=c1c2ccccc2nc(/C=C/c2cccc(Br)c2)n1CCCO | 15µM* | -9 | 2 | 1%
CN(C(=S)Nc1cccnc1)c1ccc(O)cc1 | 0% | 19 | -33* | ?
CSc1ccc(CSCC(=O)N2CCN(S(=O)(=O)c3ccc(C)cc3C)CC2)cc1 | 10µM* | 0 | · | ·
Cc1oc2c(C)c3oc(=O)c(CCC(=O)O)c(C)c3cc2c1-c1ccccc1 | 1% | 2 | 9 | 6%
CCc1ccccc1NC(=O)CN(C)C(=O)CSc1nnc(Nc2ccc(C)cc2)s1 | ? | 20 | -1 | 8%
Cc1ccc(S(=O)(=O)NCC(=O)N(CC2CCCO2)C(C(=O)NCC2CCCO2)C(C)C)cc1 (stereo not given) | 1% | -9 | 0 | 21%
Cc1nnc(C)c2c(C)n(-c3ccccc3N)c(C)c12 | 16% | 12 | -40* | 56µM*
COc1ccc(/C=N/NC(=S)Nc2cc(S(=O)(=O)N3CCOCC3)ccc2N2CCOCC2)cc1O | 7.3µM* | 7 | 0 | -5%
O=C(CN1C(=O)c2ccccc2S1(=O)=O)c1ccc2c(c1)OCCO2 | ? | ? | 3 | 5%
COc1ccc(NC(=O)c2ccc([N+](=O)[O-])o2)cc1 | ? | -95* | -3 | 6%
O=C(/C(N=Nc1cccc(C(F)(F)F)c1)=C(/O)c1cccs1)C(F)(F)F | 2% | 2 | -5 | -6%
CC(=O)Nc1ccc2nc(CN3CCN(Cc4ccc(F)cc4)C(CCO)C3)ccc2c1 (stereo not given) | -2% | 2 | -4 | 79µM*
CCOc1ccc(-c2cc(C(=O)N3CCN(c4ccccn4)CC3)c3ccccc3n2)cc1 | ? | ? | 2 | ?
Cc1cn(CC(=O)NCCc2c[nH]c3ccccc23)c(=O)[nH]c1=O | · | 4 | · | ·
O=c1[nH]c(-c2ccccn2)nc2sc(-c3ccccc3)cc12 | ? | -3 | -2 | 4µM*
CCCCCCNC(=O)N[C@H](C(=O)NCCC[C@H]1CN2C(=NC[C@H]2C)N1CCC(c1ccccc1)c1ccccc1)C(C)O (stereo not given in full) | ? | · | 0 | 2.2µM*
BrC(=C\c1ccccc1)/C=N/N1CCN(c2ccccc2)CC1 | ? | 10 | -12 | 45µM*
CC(=O)c1cccc(Nc2nc(-c3sc(C)nc3C)cs2)c1 | 16µM* | 10 | 4 | -5%
CC1(C)C(=O)Nc2ccccc2N1C(=O)COC(=O)Cc1ccc(Cl)c(Cl)c1 | -10% | -4 | · | ·
CC(C)NC(=O)c1cc2n(n1)C(C(F)(F)F)CC(c1ccco1)N2 (stereo not given) | 8% | -5 | 3 | 10%
O=C(N/N=C/c1ccc(-c2ccccc2C(=O)O)o1)c1cccs1 | ? | ? | 0 | 50µM*
c1ccc(-c2cnc(CSc3ncnc4sccc34)o2)cc1 | 11% | -5 | -5 | 50µM*
COc1ccc(N2CCN(C(=O)COC(=O)CCOc3ccc(C)cc3)CC2)cc1 | 10% | 3 | · | ·
CCCNS(=O)(=O)c1ccc(CCC(=O)Nc2cc(Cl)ccc2Oc2ccccc2)cc1 | 23µM* | 10 | -1 | -3%
CC(=O)N(c1ccc2oc(=O)sc2c1)S(=O)(=O)c1cccs1 | 5% | -8 | 1 | 11µM*
CC(=O)c1ccc(OC(C)c2nc3ccccc3s2)cc1 (stereo not given) | ? | 2 | 0 | 14%
CN(C)Cc1cc(O)c(CN(C)C)cc1O | 13% | 10 | -32* | 25µM*
CCOC(=O)c1nc(Nc2cccc(C)c2)c2ccccc2n1 | 16µM* | 3 | 1 | 15%

Assay outcomes: PubChem BioAssay, National Center for Advancing Translational Sciences (NCATS)
